The panel holds about 79,000 compounds, 15% with a hit somewhere; the sample as a whole holds those more often. Unmarked numbers belong to inactive results. Calls of active or inactive are those of the source. No stated cut-off is given here; in the data, active means growth inhibition above about 70%; inactive means the rest.
How the values were obtained:
[1] = NCI Yeast Anticancer Drug Screen. Data for the rad50 strain (AID 155);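 further: 0% = growth of vehicle-only cultures of the same strain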; conditions: S. cerevisiae rad50 strain growth inhibition, stronger effect = higher value
Method in brief: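 Relative growth inhibition (compound vs vehicle) was measured in yeast with a defined repair-gene alteration.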

[2] = NCI Yeast Anticancer Drug Screen. Data for the mec2-1 strain (AID 157); conditions: S. cerevisiae mec2-1 strain, stronger effect = higher value
Method in brief: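 Test agents were screened against the mec2-1 yeast strain, with defined DNA repair or cell cycle alteration. Growth was scored as inhibition against vehicle-only controls.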

[3] = NCI Yeast Anticancer Drug Screen. Data for the sgs1 mgt1 strain (AID 161);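 further: 0% = growth of cultures given vehicle only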; conditions: S. cerevisiae sgs1 mgt1 strain, stronger effect = higher value
Method in brief: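 Mutant yeast exposed to compound; growth scored against vehicle-only wells.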

[4] = NCI Yeast Anticancer Drug Screen. Data for the cln2 rad14 strain (AID 165);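 further: 0% = growth equal to vehicle treated cultures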; conditions: S. cerevisiae cln2 rad14 strain, stronger effect = higher value
Method in brief: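 Growth of compound-exposed yeast (cln2 rad14 genotype) measured and expressed as inhibition relative to vehicle.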

[5] = NCI Yeast Anticancer Drug Screen. Data for the bub3 strain (AID 167); conditions: S. cerevisiae bub3 mutant strain, stronger effect = higher value
Method in brief: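 Screening used yeast with an engineered genetic alteration affecting cell cycle control. Compound-exposed cultures were compared with vehicle cultures, and reduced growth was taken as inhibition.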

[6] = NCI Yeast Anticancer Drug Screen. Data for the mlh1 rad18 strain (AID 175); conditions: S. cerevisiae mlh1 rad18 strain growth inhibition, stronger effect = higher value
Method in brief: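 In this whole-cell yeast screen, a strain with altered DNA damage repair is challenged with compound, and its growth is measured against matched vehicle-treated controls.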

[7] = at 5.0 µM (retest, dose inferred, filed as 0.5)
[8] = at 50.0 µM (retest, dose inferred, filed as 5.0)

SMILES | growth inhibition [1, 7] | growth inhibition [1, 8] | growth inhibition ([1]; at 50.0 µM) | growth inhibition [2, 7] | growth inhibition [2, 8] | growth inhibition ([2]; at 50.0 µM) | growth inhibition [3, 7] | growth inhibition [3, 8] | growth inhibition ([3]; at 50.0 µM) | growth inhibition [4, 7] | growth inhibition [4, 8] | growth inhibition ([4]; at 50.0 µM) | growth inhibition [5, 7] | growth inhibition [5, 8] | growth inhibition ([5]; at 50.0 µM) | growth inhibition [6, 7] | growth inhibition [6, 8] | growth inhibition ([6]; at 50.0 µM)
CCCCC(=O)OC1=C(Br)C(=O)c2ccccc2C1=O | 20% | 98% (active) | 96.3% (active) | 24% | 100% (active) | 63% | 10% | 96% (active) | 81.1% (active) | 3% | 88% (active) | -11.8% | 14% | 97% (active) | 13.8% | 37% | 98% (active) | 75.3% (active)
COc1ccc(-c2c(C#N)c(S)n(NS(=O)(=O)c3ccc(C)cc3)c(=O)c2C#N)cc1 | 40% | 89% (active) | 28.8% | 18% | 88% (active) | 69.1% | 34% | 97% (active) | 61% | 48% | 64% | 20% | 58% | 95% (active) | 43.8% | 27% | 69% | 71.5% (active)
CCn1c(C)cc(=O)n1-c1ccc([N+](=O)[O-])cc1 | -160% | -148% | 51.1% | -45% | -50% | 17.4% | -60% | -48% | 25.4% | -64% | -69% | 24% | -71% | -78% | 50.1% | -146% | -110% | 68.9%
O=C(OC1C=C=CS(=O)(=O)CC#C/C=C\1)c1cnc2ccccc2n1 (stereo not drawn) | 15% | 96% (active) | 76.9% (active) | -17% | 95% (active) | 75.8% (active) | -28% | 91% (active) | 74.3% (active) | 15% | 90% (active) | 78.5% (active) | -36% | 94% (active) | 79.5% (active) | 19% | 97% (active) | 69.3%
Cc1c2cnccc2c(C)c2c1c1ccccc1n2CCCCCCNCc1ccccc1 | 9% | 95% (active) | 99% (active) | -1% | 76% (active) | 99.2% (active) | 1% | 91% (active) | 99.3% (active) | 2% | 83% (active) | 98.2% (active) | 2% | 74% (active) | 98.8% (active) | -3% | 97% (active) | 99% (active)
O=C(N/C(=C\c1ccc(Oc2ccc(Cl)c(Cl)c2)cc1)c1nc2ccccc2[nH]1)c1ccccc1 | 29% | 97% (active) | 97.8% (active) | 10% | 97% (active) | 98.3% (active) | 10% | 97% (active) | 98% (active) | 13% | 65% | 95.6% (active) | 15% | 95% (active) | 97.2% (active) | 6% | 89% (active) | 98.2% (active)
